The target of assay [1] is Estrogen receptor beta (Homo sapiens) (UniProt Q92731). The assay is described as follows: qHTS assay to identify small molecule agonists of the estrogen receptor beta (ER-beta) signaling pathway (AID 1259377; active = well fitted activation curve with a large enough effect in the signal ratio in the repeat runs, not every such curve was filed as active; the % refers to the signal ratio). In outline: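 Read-out: beta-lactamase FRET fluorescence. Cell line: ER-beta-UAS-bla HEK293T in 2% charcoal-stripped FBS. Exposure: 16 hr at 37C. Substrate step: 2 h at room temperature.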
Estrogen receptor beta (Homo sapiens), sequence (Q92731 whole entry, looked up): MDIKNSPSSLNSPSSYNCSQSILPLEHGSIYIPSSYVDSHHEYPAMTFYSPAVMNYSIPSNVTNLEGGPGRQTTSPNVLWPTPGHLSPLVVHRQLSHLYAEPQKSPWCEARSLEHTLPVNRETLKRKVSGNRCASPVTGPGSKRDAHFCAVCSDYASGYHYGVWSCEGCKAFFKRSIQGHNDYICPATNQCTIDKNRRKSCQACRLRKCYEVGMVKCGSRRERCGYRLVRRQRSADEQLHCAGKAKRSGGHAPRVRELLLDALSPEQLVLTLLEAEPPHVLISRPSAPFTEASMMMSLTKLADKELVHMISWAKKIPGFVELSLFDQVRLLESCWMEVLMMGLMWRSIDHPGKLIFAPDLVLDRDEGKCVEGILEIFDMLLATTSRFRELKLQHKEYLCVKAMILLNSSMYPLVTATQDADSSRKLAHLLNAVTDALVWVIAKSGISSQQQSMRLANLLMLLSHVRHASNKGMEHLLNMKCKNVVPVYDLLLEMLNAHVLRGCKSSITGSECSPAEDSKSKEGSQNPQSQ

The target is the same in assay [2]. The assay is described as follows: qHTS assay to identify small molecule antagonists of the estrogen receptor beta (ER-beta) signaling pathway (AID 1259378; active = well fitted inhibition curve with a large enough effect in the signal ratio in the repeat runs, not every such curve was filed as active; the % refers to the signal ratio; also: potency is read from the fitted curve at half-maximal effect). In outline: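 Antagonist mode: compounds added to beta-lactamase reporter HEK293T ER-beta-UAS cells stimulated with E2 (1nM final), 16 hr at 37C. LiveBLAzer B/G FRET substrate, 2 hours room temperature, fluorescence read-out.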

A short description of assay [3]: qHTS assay to identify small molecule agonists of the androgen receptor (AR) signaling pathway in the presence of an antagonist - cell viability counter screen (AID 1259379). Also: nearly all actives have a fitted effect of over 25% in size. Also: potency is read from the fitted curve at half-maximal effect. In outline: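 MDA-kb2 cells (MMTV-luciferase, AR/GR), 3,000/well, 5 h attachment, then 3.0 µM nilutamide (final) and compounds at 15 concentrations. Viability by CellTiter-Fluor fluorescence after 16 h at 37 °C, 0% CO2, in the reporter wells.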

Assay [4] can be described thus: qHTS assay to identify small molecule agonists of the estrogen receptor beta (ER-beta) signaling pathway - cell viability counter screen (AID 1259380). Also: nearly all actives have a fitted effect of over 30% in size. Also: potency is read from the fitted curve at half-maximal effect. The gist of the method:
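ER-beta-UAS-bla HEK293T cells in medium with 2% charcoal-stripped FBS, pre-incubated 6 hr, then treated 16 hr at 37C. Cytotoxicity read in the same wells by CellTiter-Glo luminescence after 30 min at room temperature.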

Assay [5] can be described thus: qHTS assay to identify small molecule antagonists of the estrogen receptor beta (ER-beta) signaling pathway - cell viability counter screen (AID 1259382). Also: nearly all actives have a fitted effect of over 55% in size. Also: potency is read from the fitted curve at half-maximal effect. The gist of the method:
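ER-beta-UAS-bla HEK293T cells in 2% charcoal-stripped FBS medium, treated with compound plus 1 nM 17-beta-estradiol for 16 h at 37C. Viability read by CellTiter-Glo luminescence after 30 min at room temperature in the same wells.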

A short description of assay [6]: qHTS assay to identify small molecule agonists or antagonists of the thyroid stimulating hormone receptor (TSHR) signaling pathway - wild type cell line counter screen (AID 1259384; calls by dose curve). In outline:
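Counter screen in untransfected Hek293: compounds (15-point titration, triplicate) plus phosphodiesterase inhibitor Ro20-1724 added after 18 h plating; 30 min RT. Intracellular cAMP via competitive d2/cryptate immunoassay, 1 h incubation.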

The target of assay [7] is Thyrotropin receptor (Homo sapiens) (UniProt P16473). Briefly: qHTS assay to identify small molecule antagonists of the thyroid stimulating hormone receptor (TSHR) signaling pathway (AID 1259385; calls by dose curve; also: nearly all actives have a fitted effect of over 20% in size). The gist of the method: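 Antagonist mode: compound-treated TSHR-expressing HEK293 cells were stimulated with 1.5 ng/mL TSH (final) in presence of Ro20-1724 for 30 min at RT. HTRF cAMP detection after 1 h; each compound tested at 15 concentrations, triplicate.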
Thyrotropin receptor (Homo sapiens), sequence (P16473 whole entry, looked up): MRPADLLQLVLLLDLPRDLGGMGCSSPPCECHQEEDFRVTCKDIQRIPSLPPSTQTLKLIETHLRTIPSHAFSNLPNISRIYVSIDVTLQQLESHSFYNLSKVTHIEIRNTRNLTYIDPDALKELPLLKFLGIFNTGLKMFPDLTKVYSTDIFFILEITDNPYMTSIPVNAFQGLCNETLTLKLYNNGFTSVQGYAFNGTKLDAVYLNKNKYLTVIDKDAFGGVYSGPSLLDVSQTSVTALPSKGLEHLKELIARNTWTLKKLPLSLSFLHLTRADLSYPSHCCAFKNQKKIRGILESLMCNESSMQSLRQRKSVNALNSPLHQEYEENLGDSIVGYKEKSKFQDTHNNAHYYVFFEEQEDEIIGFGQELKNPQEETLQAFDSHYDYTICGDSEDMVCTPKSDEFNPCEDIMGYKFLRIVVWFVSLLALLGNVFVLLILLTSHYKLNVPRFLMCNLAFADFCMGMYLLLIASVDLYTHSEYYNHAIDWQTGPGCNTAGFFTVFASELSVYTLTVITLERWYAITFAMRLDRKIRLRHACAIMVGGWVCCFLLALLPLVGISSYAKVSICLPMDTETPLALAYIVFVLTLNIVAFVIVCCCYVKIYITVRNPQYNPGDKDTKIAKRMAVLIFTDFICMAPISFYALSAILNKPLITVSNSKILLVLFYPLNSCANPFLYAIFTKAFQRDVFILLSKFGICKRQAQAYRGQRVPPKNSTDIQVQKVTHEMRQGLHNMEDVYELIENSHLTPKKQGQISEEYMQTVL

Assay [8] concerns the target Progesterone receptor (Homo sapiens) (UniProt P06401). Briefly: qHTS assay to identify small molecule agonists of the progesterone receptor (PR) signaling pathway (AID 1346784; calls by dose curve; also: nearly all actives have a fitted effect of over 30% in size). The gist of the method: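 Compounds were tested for PR agonism in HEK 293T cells bearing a beta-lactamase gene under UAS control. Treatment lasted 16 hr at 37C; signal came from fluorescence of a FRET substrate.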

The target is the same in assay [9]. Briefly: qHTS assay to identify small molecule antagonists of the progesterone receptor (PR) signaling pathway (AID 1346795; active = well fitted inhibition curve with a large enough effect in the signal ratio in the repeat runs, not every such curve was filed as active; the % refers to the signal ratio; also: potency is read from the fitted curve at half-maximal effect). In outline:
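In HEK293T cells bearing the PR-UAS-bla reporter, compound effects on promegestone-driven (1 nM) beta-lactamase expression are assessed after 16 hr using a fluorescent FRET substrate incubated 2 hr at room temperature.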

A short description of assay [10]: qHTS assay to identify small molecule antagonists of the progesterone receptor (PR) signaling pathway - cell viability counter screen (AID 1346798). Also: series mostly up to about 92 µM; nearly all actives have a fitted effect of over 50% in size. In outline:
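Following a 4 hr attachment, PR-UAS-bla HEK293T cells in charcoal-stripped FBS medium were exposed to compounds with R5020 for 16 hr; CellTiter-Glo was added and luminescence read after 30 min at room temperature.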

Assay [11] can be described thus: qHTS assay to identify small molecule agonists of the progesterone receptor (PR) signaling pathway - cell viability counter screen (AID 1346799; calls by dose curve; also: nearly all actives have a fitted effect of over 45% in size). The gist of the method: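 Here, 3,000 PR-UAS-bla HEK293T cells per well were treated with compounds for 16 hr after a 6 hr preincubation at 37C and 5% CO2; cell viability is the CellTiter-Glo luminescence signal.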
Assay [12] is described as follows: qHTS assay to identify small molecule agonists of the TGF-beta/Smad signaling pathway - cell viability counter screen (AID 1346829). Also: top concentration of the series differs between compounds; nearly all actives have a fitted effect of over 45% in size. The gist of the method:
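Tox21 qHTS format: SBE-bla HEK 293T cells treated with DMSO-dissolved compounds for 5 hr; CellTiter-Glo luminescence after 30 min at room temperature.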

A short description of assay [13]: qHTS assay to identify small molecule agonists of the TGF-beta/Smad signaling pathway (AID 1346859; active = well fitted activation curve with a large enough effect in the signal ratio in the repeat runs, not every such curve was filed as active; the % refers to the signal ratio; also: series mostly up to about 77 µM). In outline: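 Each well held 4,000 SBE-bla HEK 293T cells incubated overnight before compound addition; 5 hr later the cleavable FRET substrate went on for 2 hr at room temperature, and fluorescence was read at two emissions.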
Assay [14] addresses Thyrotropin-releasing hormone receptor (Homo sapiens) (UniProt P34981). The assay is described as follows: qHTS assay to identify small molecule antagonists of the thyrotropin-releasing hormone receptor (TRHR) signaling pathway (AID 1346877; active = well fitted inhibition curve with a large enough effect in the repeat runs, not every such curve was filed as active; also: series mostly up to about 51 µM). In outline: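 TRHR-expressing HEK293 cells loaded with calcium dye for 2 h at 37 C; compounds pre-incubated 5 min at room temperature before TRH challenge at 1 nM final. Intracellular calcium fluorescence read kinetically for 3 min; 15 concentrations in triplicate.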

Assay [15] shares this target. Briefly: qHTS assay to identify small molecule agonists of the thyrotropin-releasing hormone receptor (TRHR) signaling pathway (AID 1346891; calls by dose curve; also: series mostly up to about 58 µM). In outline:
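Screening of agonists relied on calcium signalling in HEK293 cells expressing human TRHR: dye loading 2 h at 37 °C preceded compound addition and a 3-min fluorescence time course.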

Assay [16] concerns the target Estrogen receptor (Homo sapiens) (UniProt P03372). Briefly: qHTS assay to identify small molecule agonists of the estrogen receptor alpha (ER-alpha) signaling pathway in the presence of an antagonist (AID 1259383; calls by dose curve; also: top concentration of the series differs between compounds; nearly all actives have a fitted effect of over 15% in size). The gist of the method:
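VM7Luc4E2 cells express endogenous full-length ER-alpha with an ERE-luciferase reporter and were hormone-deprived for 5 days. Compounds at 15 concentrations were added with 10.0nM ICI-182,780 for 22hr at 37C. Luminescence was read with ONE-Glo.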

A short description of assay [17]: qHTS assay to identify small molecule agonists of the estrogen receptor alpha (ER-alpha) signaling pathway in the presence of an antagonist - cell viability counter screen (AID 1259386).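 Also: series mostly up to about 92 µM; cells exposed to compounds for 22 h at 37 °C before the viability read; nearly all actives have a fitted effect of over 30% in size.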 In outline:
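Cell viability in VM7Luc4E2 cells (endogenous full-length ER-alpha) measured by CellTiter-Fluor fluorescence in the same wells as the luciferase screen. Cells pre-cultured 5 days in charcoal-stripped serum, then treated 22 h with compounds at 15 concentrations plus 10.0nM ICI-182,780.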

The nature of assay [18]: Human pregnane X receptor (PXR) small molecule agonists, qHTS cell viability counter screen (AID 1346977). Also: nearly all actives have a fitted effect of over 50% in size. Also: potency is read from the fitted curve at half-maximal effect. The gist of the method: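 Tox21 qHTS format; PXR-Luc HepG2, 2,000/well, charcoal-stripped FBS 5%. Cpd exposure 24hr. Read: CellTiter-Fluor fluorescence, multiplexed with luciferase.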
Assay [19] can be described thus: qHTS assay to identify small molecule antagonists of the TGF-beta/Smad signaling pathway - cell viability counter screen (AID 1346824). Also: nearly all actives have a fitted effect of over 50% in size. The gist of the method:
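Cytotoxicity counter-screen run in the same wells as the beta-lactamase Smad reporter read: CellTiter-Glo luminescence after 30 min at room temperature. HEK 293T SBE-bla cells had 5 hr compound exposure at 37 C with TGF-beta1 (0.25 ng/mL stock).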

Where “and” joins values, the source holds several entries; their conditions need not be identical. Identical values can stand only once. A number with no mark means an inactive call. Records with an inconclusive call do not appear. Calls of active or inactive are those of the source. Unless noted, calls follow the shape of the dose curve; as a rule, active = well fitted curve in the direction sought with a large enough effect in the repeat runs; inconclusive = weak or mixed curves; inactive = no such curve, though single readings can be large; an effect the other way counts as inactive or inconclusive.

Thyrotropin-releasing hormone receptor (Homo sapiens), sequence (P34981 whole entry, looked up): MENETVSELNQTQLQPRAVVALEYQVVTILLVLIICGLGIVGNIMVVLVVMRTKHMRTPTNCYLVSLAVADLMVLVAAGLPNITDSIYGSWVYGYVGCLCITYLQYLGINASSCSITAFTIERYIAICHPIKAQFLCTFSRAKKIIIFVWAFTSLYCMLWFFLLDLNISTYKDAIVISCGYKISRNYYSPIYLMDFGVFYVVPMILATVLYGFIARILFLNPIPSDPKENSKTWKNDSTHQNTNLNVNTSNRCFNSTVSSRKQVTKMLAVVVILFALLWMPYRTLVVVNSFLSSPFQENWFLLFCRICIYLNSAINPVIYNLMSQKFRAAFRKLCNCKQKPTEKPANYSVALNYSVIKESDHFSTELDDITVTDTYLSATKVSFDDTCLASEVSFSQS
Estrogen receptor (Homo sapiens), sequence (P03372 whole entry, looked up): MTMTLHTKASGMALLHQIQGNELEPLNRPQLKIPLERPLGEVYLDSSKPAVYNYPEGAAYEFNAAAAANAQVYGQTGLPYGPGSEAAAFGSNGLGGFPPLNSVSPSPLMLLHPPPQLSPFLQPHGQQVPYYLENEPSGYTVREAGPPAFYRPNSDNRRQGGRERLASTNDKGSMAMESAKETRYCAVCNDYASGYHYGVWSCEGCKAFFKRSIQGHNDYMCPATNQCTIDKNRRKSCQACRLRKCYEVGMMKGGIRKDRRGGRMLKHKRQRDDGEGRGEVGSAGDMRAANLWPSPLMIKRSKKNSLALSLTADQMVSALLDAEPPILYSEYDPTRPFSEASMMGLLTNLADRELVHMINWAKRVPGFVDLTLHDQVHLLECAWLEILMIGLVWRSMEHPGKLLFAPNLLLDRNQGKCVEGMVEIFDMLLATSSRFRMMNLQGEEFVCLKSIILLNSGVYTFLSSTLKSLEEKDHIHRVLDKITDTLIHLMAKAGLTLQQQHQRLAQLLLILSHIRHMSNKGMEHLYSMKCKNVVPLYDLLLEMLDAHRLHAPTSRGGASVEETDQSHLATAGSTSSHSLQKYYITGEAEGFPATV
Progesterone receptor (Homo sapiens), sequence (P06401 whole entry, looked up): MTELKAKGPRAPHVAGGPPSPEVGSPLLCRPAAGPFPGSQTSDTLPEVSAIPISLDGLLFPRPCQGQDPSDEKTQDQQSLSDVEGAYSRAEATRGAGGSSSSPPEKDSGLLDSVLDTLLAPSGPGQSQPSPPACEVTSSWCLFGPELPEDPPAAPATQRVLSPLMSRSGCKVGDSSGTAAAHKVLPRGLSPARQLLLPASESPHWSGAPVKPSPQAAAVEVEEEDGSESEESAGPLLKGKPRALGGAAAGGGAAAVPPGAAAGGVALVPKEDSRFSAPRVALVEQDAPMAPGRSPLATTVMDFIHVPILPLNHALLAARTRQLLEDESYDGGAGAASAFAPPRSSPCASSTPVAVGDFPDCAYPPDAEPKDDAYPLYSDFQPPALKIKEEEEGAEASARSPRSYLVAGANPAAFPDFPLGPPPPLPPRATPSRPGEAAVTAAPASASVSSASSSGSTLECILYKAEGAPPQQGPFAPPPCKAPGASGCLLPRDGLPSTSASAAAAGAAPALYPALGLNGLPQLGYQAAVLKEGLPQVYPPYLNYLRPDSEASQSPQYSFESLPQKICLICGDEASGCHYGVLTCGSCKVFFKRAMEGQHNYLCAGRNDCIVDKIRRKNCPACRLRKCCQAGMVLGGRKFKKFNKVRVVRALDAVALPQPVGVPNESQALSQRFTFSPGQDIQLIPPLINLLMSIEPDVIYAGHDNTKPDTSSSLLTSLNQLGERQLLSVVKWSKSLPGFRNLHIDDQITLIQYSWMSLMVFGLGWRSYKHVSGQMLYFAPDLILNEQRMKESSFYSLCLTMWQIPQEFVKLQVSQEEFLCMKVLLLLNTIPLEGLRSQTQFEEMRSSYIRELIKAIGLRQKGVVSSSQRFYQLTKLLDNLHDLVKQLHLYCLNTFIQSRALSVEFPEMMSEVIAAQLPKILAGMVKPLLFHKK

With `CCCCC(CC)COC(=O)c1ccc(O)cc1` (stereo unspecified), the Potency result in assay [1], in assay [3], in [7], in [10], in assay [11] and in assay [12] was “inactive” in each case. Besides, the Potency entry in [13], in [14] and in [15] was “inactive” throughout. Moreover, the Potency in assay [2] was 21.6 µM (active) and 21.7 µM (active); in assay [4], 61.1 µM (active); in [5], 68.6 µM (active); in [9] it was 30.5 µM (active) and 27.3 µM (active). Besides, the molecule was classed as inactive in assay [6] and in [8].
For `CCc1cccc(CC)c1N(COC)C(=O)CS(=O)(=O)O`, the Potency entry in assay [1], in assay [2], in assay [3], in [4], in [5] and in assay [16] was “inactive” throughout. For the same molecule, the Potency result in assay [17], in [9], in assay [10], in assay [11], in assay [12] and in assay [13] was “inactive” in each case. Moreover, the Potency result in [14], in assay [15] and in assay [18] was “inactive” throughout. In addition, the molecule was called inactive in [6] and in assay [8].
For `CCOCN(C(=O)CS(=O)(=O)O)c1c(C)cccc1CC`, the Potency entry in assay [1], in assay [2], in assay [4], in assay [5], in assay [16] and in assay [7] was “inactive” throughout. Further, the Potency result in assay [17], in [9], in assay [10], in assay [11], in [19] and in assay [12] was “inactive” in each case. The Potency entry in assay [13], in assay [14], in assay [15] and in assay [18] was “inactive” in each case. For the same molecule, the molecule was classed as inactive in [6] and in [8].
As for `CCCCOc1ccc(C(=O)CCN2CCCCC2)cc1`, the Potency entry in assay [1], in assay [2], in [5], in [16], in assay [9] and in assay [10] was “inactive” in each case. The Potency result in [11], in [19], in assay [12], in [13], in [14] and in [15] was “inactive” in each case. The Potency in assay [3] is 29.8 µM (active). The molecule was classed as inactive in assay [6] and in [8].
Consider `C=C(C)C(=O)OCCC[Si](Cl)(Cl)Cl`, for which the Potency result in assay [1], in assay [2], in assay [3], in [5], in assay [7] and in [17] was “inactive” throughout. Besides, the Potency result in assay [9], in assay [10], in [19], in assay [12], in [13] and in assay [18] was “inactive” in each case. For the same molecule, the outcome in assay [6] was inactive.
Take `CO[C@H]1C=CO[C@@]2(C)Oc3c(C)c(O)c4c(O)c(cc(O)c4c3C2=O)NC(=O)/C(C)=C\C=C/[C@H](C)[C@H](O)[C@@H](C)[C@@H](O)[C@@H](C)[C@H](OC(C)=O)[C@@H]1C`: the Potency result in [1], in [16], in assay [7], in assay [9], in [10] and in assay [11] was “inactive” throughout. Also, the Potency entry in [12], in assay [13] and in assay [15] was “inactive” in each case. Further, the Potency in [2] is 43.6 µM (active); in assay [3] it was 48.9 µM (active); in assay [5], 69.1 µM (active); in assay [18], 48.9 µM (active). Besides, the molecule was called inactive in [6] and in [8].
`Cc1occc1SSc1ccoc1C`: the Potency result in [1], in assay [2], in assay [3], in [5], in assay [7] and in assay [17] was “inactive” in each case. Moreover, the Potency entry in [9], in assay [10], in assay [11], in [12], in [13] and in [14] was “inactive” in each case. Besides, the Potency entry in assay [15] and in assay [18] was “inactive” throughout. Besides, the molecule was classed as inactive in assay [6] and in assay [8].
As to `O=C1Nc2ccc(Cl)cc2[C@@](C#CC2CC2)(C(F)(F)F)O1`, the Potency entry in [1], in assay [3], in [7], in assay [17], in [11] and in assay [12] was “inactive” each time. The Potency entry in assay [13], in assay [14] and in [15] was “inactive” each time. Also, the Potency was 23.7 µM (active) in assay [2] and 7.5 µM (active) in assay [9]. Also, in assay [6], the result was inactive.
